Consider one compound from ChEMBL document CHEMBL1961873, “Compounds: GSK PKIS; Assays: Nanosyn kinase panel” (2012).

The target of experiment [1] is Sphingosine kinase 1 (Homo sapiens) (UniProt Q9NYA1). Particulars: at 1 µM.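 Note: mean SPHK1 inhibition value reported from the GSK PKIS kinase panel screen.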
For experiment [2], the target named is T1, Sphingosine kinase 2 (Homo sapiens) (UniProt Q9NRA0).
T1 sequence (whole entry): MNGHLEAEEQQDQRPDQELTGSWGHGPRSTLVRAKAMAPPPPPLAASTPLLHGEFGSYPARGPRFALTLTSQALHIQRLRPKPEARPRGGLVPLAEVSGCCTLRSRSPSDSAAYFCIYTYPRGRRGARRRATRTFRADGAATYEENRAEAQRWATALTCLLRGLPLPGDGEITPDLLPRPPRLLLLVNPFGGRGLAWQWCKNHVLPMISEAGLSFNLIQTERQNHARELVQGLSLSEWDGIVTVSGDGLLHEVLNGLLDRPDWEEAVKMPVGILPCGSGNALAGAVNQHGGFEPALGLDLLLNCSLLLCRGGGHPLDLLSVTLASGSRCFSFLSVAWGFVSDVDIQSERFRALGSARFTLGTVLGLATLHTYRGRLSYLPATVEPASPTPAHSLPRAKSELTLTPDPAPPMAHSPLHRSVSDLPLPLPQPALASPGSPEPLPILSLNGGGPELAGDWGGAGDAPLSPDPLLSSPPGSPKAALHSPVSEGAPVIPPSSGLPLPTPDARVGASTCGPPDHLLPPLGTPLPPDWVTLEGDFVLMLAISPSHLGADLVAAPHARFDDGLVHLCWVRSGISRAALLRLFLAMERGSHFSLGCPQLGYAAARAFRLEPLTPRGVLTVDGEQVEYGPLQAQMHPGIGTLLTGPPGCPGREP
Particulars: at 0.1 µM.

Experiment [3] deals with T1, Sphingosine kinase 2 (Homo sapiens). Particulars: at 1 µM.
The target in experiment [4] is Casein kinase II subunit alpha (Homo sapiens) (UniProt P68400). Particulars: at 0.1 µM.
Casein kinase II subunit alpha (Homo sapiens), sequence (P68400 whole entry, looked up): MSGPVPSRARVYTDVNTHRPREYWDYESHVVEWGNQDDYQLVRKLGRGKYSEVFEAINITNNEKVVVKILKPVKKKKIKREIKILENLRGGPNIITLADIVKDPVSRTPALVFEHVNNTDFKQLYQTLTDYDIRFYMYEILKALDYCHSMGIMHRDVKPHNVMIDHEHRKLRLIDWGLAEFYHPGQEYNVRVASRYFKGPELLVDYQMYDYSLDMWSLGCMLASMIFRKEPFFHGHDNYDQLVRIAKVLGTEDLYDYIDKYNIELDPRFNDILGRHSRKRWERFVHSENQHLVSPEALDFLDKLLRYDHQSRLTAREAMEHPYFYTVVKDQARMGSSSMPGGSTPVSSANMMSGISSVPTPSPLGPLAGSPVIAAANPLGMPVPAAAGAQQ
The target is the same in experiment [5]. Particulars: at 1 µM.
Experiment [6] has as its target T2, Inhibitor of nuclear factor kappa-B kinase subunit alpha (Homo sapiens) (UniProt O15111).
T2 sequence (whole entry): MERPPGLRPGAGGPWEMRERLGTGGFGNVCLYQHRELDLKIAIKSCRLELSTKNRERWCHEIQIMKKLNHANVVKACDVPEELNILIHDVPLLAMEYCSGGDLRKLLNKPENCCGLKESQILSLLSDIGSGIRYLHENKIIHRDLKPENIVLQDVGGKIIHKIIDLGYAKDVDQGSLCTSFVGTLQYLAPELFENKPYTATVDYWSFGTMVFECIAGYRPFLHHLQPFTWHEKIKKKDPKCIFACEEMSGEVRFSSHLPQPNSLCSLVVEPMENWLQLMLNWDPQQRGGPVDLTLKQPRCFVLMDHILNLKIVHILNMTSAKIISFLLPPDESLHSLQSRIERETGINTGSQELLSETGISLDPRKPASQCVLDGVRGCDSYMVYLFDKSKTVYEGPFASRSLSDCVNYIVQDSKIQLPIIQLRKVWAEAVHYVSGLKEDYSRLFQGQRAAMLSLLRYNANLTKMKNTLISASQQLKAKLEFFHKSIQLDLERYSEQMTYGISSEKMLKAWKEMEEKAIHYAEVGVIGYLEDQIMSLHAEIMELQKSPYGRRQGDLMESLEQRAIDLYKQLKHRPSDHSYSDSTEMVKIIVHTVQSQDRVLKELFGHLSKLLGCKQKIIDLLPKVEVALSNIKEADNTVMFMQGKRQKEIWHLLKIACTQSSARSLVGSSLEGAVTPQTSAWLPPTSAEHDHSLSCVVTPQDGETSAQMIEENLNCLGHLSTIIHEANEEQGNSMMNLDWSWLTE
Particulars: at 0.1 µM.

The target of experiment [7] is T2, Inhibitor of nuclear factor kappa-B kinase subunit alpha (Homo sapiens). Particulars: at 1 µM.
For experiment [8], the target named is T3, Inhibitor of nuclear factor kappa-B kinase subunit beta (Homo sapiens) (UniProt O14920).
T3 sequence (whole entry): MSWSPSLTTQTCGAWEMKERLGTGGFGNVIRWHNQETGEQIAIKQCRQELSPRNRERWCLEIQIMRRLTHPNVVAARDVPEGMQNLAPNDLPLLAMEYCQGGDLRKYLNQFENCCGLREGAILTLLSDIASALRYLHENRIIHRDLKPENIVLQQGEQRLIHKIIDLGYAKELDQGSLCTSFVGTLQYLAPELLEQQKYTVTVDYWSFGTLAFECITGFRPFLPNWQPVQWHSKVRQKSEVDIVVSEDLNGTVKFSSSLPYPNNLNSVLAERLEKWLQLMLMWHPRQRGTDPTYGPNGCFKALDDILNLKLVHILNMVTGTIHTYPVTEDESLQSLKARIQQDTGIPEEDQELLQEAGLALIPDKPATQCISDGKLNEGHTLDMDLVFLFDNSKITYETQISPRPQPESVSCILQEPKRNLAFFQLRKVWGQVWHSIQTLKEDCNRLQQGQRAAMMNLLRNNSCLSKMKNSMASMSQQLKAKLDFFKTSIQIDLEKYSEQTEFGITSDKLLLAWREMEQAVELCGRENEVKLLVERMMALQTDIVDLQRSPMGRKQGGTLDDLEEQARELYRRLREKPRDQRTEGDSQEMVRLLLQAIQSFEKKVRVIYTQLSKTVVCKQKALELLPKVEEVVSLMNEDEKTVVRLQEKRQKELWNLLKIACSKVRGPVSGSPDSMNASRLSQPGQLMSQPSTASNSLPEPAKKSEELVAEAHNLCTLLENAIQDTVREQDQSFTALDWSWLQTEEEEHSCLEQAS
Particulars: at 0.1 µM.

The target in experiment [9] is T3, Inhibitor of nuclear factor kappa-B kinase subunit beta (Homo sapiens). Particulars: at 1 µM.
Experiment [10] concerns the target T4, Inhibitor of nuclear factor kappa-B kinase subunit epsilon (Homo sapiens) (UniProt Q14164).
T4 sequence (whole entry): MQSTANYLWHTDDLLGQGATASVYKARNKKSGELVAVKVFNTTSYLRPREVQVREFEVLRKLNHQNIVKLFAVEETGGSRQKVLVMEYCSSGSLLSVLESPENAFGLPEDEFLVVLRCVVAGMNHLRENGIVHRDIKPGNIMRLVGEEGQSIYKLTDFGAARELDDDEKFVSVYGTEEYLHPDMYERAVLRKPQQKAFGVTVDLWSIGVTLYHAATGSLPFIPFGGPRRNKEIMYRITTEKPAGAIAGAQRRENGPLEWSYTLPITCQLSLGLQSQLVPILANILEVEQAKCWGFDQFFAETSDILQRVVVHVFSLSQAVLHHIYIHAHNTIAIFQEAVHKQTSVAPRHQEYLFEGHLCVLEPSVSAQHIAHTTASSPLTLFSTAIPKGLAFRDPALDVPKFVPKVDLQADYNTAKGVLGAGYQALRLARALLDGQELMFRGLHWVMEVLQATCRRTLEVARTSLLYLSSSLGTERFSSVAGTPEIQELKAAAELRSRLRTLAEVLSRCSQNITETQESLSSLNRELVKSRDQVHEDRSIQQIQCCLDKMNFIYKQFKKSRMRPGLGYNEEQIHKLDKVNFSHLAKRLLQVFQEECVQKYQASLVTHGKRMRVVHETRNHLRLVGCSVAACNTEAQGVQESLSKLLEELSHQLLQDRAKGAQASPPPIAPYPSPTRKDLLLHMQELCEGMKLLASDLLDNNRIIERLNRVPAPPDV
Particulars: at 0.1 µM.

Experiment [11] concerns the target T4, Inhibitor of nuclear factor kappa-B kinase subunit epsilon (Homo sapiens). Particulars: at 1 µM.
Experiment [12] addresses T5, Serine/threonine-protein kinase Nek1 (Homo sapiens) (UniProt Q96PY6).
T5 sequence (whole entry): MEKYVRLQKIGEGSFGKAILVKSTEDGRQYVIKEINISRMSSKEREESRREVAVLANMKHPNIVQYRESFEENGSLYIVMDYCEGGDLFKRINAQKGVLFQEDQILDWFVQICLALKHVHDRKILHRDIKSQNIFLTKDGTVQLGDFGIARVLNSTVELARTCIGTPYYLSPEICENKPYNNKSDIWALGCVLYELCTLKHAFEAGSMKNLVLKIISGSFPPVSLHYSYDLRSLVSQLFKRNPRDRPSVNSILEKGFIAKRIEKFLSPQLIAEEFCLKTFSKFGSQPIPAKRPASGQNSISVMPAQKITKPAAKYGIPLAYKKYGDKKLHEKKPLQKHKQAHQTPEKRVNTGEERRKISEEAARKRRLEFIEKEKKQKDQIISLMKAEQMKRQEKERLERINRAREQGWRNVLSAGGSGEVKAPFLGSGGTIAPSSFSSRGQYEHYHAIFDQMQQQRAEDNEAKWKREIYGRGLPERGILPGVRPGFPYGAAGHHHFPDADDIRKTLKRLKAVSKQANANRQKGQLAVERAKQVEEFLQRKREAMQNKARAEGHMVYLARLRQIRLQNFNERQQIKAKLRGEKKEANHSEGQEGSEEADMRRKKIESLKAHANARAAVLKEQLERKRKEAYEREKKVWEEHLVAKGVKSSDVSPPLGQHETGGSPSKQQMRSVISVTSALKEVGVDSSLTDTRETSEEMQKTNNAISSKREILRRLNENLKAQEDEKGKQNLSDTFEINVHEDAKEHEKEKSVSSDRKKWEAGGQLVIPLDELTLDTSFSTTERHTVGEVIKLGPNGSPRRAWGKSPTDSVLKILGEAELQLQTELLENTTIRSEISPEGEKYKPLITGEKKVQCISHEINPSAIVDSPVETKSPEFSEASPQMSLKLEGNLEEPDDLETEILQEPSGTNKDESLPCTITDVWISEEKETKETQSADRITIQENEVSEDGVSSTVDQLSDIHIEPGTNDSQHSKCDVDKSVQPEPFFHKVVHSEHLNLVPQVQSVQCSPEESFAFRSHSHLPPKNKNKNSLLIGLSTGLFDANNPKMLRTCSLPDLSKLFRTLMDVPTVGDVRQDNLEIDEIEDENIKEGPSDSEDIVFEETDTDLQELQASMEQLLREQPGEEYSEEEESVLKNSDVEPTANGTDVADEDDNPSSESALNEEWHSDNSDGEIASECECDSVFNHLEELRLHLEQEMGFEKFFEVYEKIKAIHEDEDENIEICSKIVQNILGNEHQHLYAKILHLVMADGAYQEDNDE
Particulars: at 0.1 µM.

Experiment [13] has as its target T5, Serine/threonine-protein kinase Nek1 (Homo sapiens). Particulars: at 1 µM.
The target of experiment [14] is T6, Serine/threonine-protein kinase Nek2 (Homo sapiens) (UniProt P51955).
T6 sequence (whole entry): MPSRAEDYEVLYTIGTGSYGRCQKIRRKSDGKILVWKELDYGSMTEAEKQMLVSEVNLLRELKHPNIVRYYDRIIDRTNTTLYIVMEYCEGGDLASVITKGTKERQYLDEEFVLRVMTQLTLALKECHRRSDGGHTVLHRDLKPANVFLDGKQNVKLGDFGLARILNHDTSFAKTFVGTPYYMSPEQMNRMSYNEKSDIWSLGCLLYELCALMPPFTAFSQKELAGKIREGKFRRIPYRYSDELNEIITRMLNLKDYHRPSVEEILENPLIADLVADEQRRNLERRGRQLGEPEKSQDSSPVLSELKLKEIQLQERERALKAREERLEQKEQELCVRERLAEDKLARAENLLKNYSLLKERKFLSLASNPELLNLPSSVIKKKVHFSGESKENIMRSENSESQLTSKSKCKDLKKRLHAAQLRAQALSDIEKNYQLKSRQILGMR
Particulars: at 0.1 µM.

For experiment [15], the target named is T6, Serine/threonine-protein kinase Nek2 (Homo sapiens). Particulars: at 1 µM.
Experiment [16] concerns the target Serine/threonine-protein kinase Nek6 (Homo sapiens) (UniProt Q9HC98). Particulars: at 0.1 µM.
For experiment [17] the target is unchanged. Particulars: at 1 µM.
For experiment [18], the target named is Serine/threonine-protein kinase Nek7 (Homo sapiens) (UniProt Q8TDX7). Particulars: at 0.1 µM.
Serine/threonine-protein kinase Nek7 (Homo sapiens), sequence (Q8TDX7 whole entry, looked up): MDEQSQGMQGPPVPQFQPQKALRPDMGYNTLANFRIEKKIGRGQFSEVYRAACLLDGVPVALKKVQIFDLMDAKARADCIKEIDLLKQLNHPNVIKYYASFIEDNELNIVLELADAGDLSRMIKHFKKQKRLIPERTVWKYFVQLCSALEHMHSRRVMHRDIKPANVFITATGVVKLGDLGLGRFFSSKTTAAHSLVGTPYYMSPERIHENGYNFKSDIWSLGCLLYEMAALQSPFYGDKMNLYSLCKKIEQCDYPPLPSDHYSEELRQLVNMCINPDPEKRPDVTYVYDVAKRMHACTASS
Experiment [19] has the same target. Particulars: at 1 µM.
Experiment [20] concerns the target T7, Serine/threonine-protein kinase Nek9 (Homo sapiens) (UniProt Q8TD19).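 Note: reported value is the mean percent inhibition of NEK9.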
T7 sequence (whole entry): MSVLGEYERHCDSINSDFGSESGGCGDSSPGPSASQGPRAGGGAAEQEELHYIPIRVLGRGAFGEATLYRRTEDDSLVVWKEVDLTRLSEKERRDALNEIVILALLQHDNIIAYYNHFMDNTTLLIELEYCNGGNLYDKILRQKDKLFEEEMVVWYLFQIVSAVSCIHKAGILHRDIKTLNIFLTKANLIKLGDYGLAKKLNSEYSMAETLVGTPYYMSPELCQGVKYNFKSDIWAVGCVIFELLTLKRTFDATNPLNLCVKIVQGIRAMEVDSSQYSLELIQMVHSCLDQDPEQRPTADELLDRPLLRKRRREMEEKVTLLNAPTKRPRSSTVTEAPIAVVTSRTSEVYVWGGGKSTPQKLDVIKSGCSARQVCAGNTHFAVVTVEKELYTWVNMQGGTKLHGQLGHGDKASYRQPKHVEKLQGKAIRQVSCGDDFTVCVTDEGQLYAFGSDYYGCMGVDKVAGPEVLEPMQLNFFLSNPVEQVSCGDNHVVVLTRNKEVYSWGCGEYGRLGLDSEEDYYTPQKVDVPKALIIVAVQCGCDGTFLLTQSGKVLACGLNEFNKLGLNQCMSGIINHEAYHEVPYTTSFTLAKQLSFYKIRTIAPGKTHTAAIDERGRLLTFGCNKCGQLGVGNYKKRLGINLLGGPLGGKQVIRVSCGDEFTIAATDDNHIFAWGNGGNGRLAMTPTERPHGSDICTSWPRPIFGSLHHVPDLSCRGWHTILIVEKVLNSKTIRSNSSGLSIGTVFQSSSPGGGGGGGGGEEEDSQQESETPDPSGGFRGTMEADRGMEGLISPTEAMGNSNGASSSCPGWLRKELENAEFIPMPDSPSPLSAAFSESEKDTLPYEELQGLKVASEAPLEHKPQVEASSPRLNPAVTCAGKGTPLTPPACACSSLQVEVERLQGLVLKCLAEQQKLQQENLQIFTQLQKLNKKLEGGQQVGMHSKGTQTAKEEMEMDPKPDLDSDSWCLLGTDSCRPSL
Particulars: at 0.1 µM.

Serine/threonine-protein kinase Nek6 (Homo sapiens), sequence (Q9HC98 whole entry): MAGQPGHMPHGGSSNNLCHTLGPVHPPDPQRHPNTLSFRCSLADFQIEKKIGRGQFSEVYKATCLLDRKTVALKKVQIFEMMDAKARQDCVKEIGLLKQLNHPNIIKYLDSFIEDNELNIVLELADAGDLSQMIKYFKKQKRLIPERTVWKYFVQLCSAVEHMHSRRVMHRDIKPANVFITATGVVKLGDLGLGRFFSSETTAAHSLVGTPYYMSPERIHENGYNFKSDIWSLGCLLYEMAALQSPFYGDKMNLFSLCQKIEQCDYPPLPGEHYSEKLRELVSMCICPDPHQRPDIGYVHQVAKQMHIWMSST
Sphingosine kinase 1 (Homo sapiens), sequence (Q9NYA1 whole entry): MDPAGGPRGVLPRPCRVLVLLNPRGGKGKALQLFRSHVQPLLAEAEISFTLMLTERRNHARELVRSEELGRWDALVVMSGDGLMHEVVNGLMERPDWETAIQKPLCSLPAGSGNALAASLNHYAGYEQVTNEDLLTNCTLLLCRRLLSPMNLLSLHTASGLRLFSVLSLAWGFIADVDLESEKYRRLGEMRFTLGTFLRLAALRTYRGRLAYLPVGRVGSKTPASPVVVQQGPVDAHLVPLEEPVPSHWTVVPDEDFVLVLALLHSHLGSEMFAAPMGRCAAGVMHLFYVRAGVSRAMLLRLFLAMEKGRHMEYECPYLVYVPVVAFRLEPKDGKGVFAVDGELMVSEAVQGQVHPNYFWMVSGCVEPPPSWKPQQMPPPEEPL

For `COC(=O)Nc1nc2ccc(S(=O)(=O)c3ccc(NC(=O)Nc4cc(C(F)(F)F)ccc4F)cc3)cc2[nH]1`, the inhibition in experiment [1] was -2.79%; in [2], -0.31%; in [3], 0.98%; in experiment [4], -0.42%; in experiment [5], -2.21%; in [6], 6.4%. Further, the inhibition stood at 2.23% in experiment [7]; 5.3% in experiment [8]; 7.84% in experiment [9]; 2.8% in [10]; 4.2% in experiment [11]; 2.08% in [12]. Besides, the inhibition in experiment [13] is 1.85%; in [14], 3.76%; in [15], 4.26%; in experiment [16] it was 4.42%; in experiment [17] it was -3.58%; in experiment [18] it was 2.46%. For the same compound, the values for the inhibition in experiment [19] and in [20] were 2.19% and 2.21%, respectively.
